Measurements as given in PubChem BioAssay (NCATS).
A number with no mark means an inactive call. Inconclusive results are not listed. Entries that show only a call come without a potency. The source made the active and inactive calls. Unless noted, calls come from the whole dose curve; as a rule, active = well fitted curve in the direction sought with a large enough effect; inconclusive = small, poorly fitted or top-dose-only effect, or another doubt; inactive = no such curve, though single readings can be large; an effect the other way counts as inactive or inconclusive.

Tests used:
[1] = Cell Viability - Mesenchymal (AID 546); conditions: mesenchymal cells viability, qHTS; activity change, negative = cytotoxicity: at 91.7 µM (top of the series);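 note: cells exposed to compound for 40 hours before reading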
Procedure, shortened: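 Human renal mesenchymal cells (glomerulus-derived), 1000 cells/well, 5 hr 37 °C pre-incubation; compound 40 hr, 37 °C; CellTiter-Glo, 20 min RT; luminescence; AC50 via Hill equation.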

[2] = Cellular Toxicity (caspase-3) HepG2 (AID 654); note: potency is the fitted concentration of half-maximal effect;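 for caspase-3 activation: cells exposed to compound for 16 hours before reading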
Procedure, shortened: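 Caspase 3/7 activation in HepG2 is measured as rising luminescence after a 16 hr treatment at 37 °C. Values are scaled between DMSO basal and 100 uM tamoxifen, and AC50 is fitted with the Hill equation.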

[3] = Cellular Toxicity (caspase-3) Jurkat (AID 655);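 note: cells exposed to compound for 16 h at 37 °C before reading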
Procedure, shortened: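 Jurkat cells (5000/well) in complete medium exposed 16 h at 37 C; caspase-3/7 activity read by Caspase-Glo luminescence after 20 min at room temperature. Normalized to DMSO and 100 uM tamoxifen; AC50 from Hill fits.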

[4] = Cellular Toxicity (caspase-3) HUV-EC-C (AID 656)
Procedure, shortened: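 HUV-EC-C cells (1000/well) in complete medium, compound-treated 16 h at 37 °C; caspase-3/7 activity read by Caspase-Glo 3/7 luminescence. Normalized to DMSO (basal) and 100 uM tamoxifen (100%); AC50 from Hill-equation concentration-response fits.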

[5] = Cellular Toxicity (caspase-3) SHSY5Y (AID 657)
Procedure, shortened: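 SH-SY5Y human neuroblastoma cells, 1500/well, exposed to compound for 16 hours at 37 °C in complete medium. Caspase-3/7 activity read by Caspase-Glo luminescence after 1 hr at room temperature, normalized to DMSO and 10 uM staurosporine; AC50 from Hill fit.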

[6] = Cellular Toxicity (caspase-3) BJ (AID 658)
Procedure, shortened: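 qHTS, BJ fibroblasts, 1000 cells/well; 5 hr preincubation, 16 hr compound, 37 °C; Caspase-Glo 3/7 reagent, 1 hr RT; luminescence. DMSO = 0%, 10 uM staurosporine = 100%. Hill-equation AC50.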

[7] = Cellular Toxicity (caspase-3) MRC-5 (AID 659); conditions: Potency: caspase-3 activation; note: potency is the fitted concentration of half-maximal effect
Procedure, shortened: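 MRC-5 fibroblasts, 1500/well; 16 h cpd, 37 °C; Caspase-Glo 3/7, 1 h RT; lumi read. Norm: DMSO = 0%, 10 uM staurosporine = 100%. Hill-fit AC50 from qHTS conc-response.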

[8] = Cellular Toxicity (caspase-3) Mesangial (AID 660);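 note: cells exposed to compound for 16 h before the caspase read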
Procedure, shortened: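 Seed cells derived from normal human renal glomeruli, incubate 5 h, add compounds across concentrations and incubate 16 h at 37 °C. Caspase 3/7 activation is then quantified by luciferase light, with AC50 derived by Hill modeling.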

[9] = Cellular Toxicity (caspase-3) SK-N-SH (AID 661)
Procedure, shortened: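 Cells were seeded and incubated 5 hr at 37 °C, dosed with compound over a concentration range for 16 hr, then given Caspase-Glo 3/7 reagent for 1 hr at room temperature before luminescence reading.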

[10] = Cellular Toxicity (caspase-3) H-4-II-E (AID 663); conditions: Potency: caspase-3 activation;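 note: cells exposed to compound for 16 hr before readout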
Procedure, shortened: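 H-4-II-E rat hepatoma, 1500 cells/well, 5 hr settle at 37 °C; compound 16 hr, 37 °C, complete medium; Caspase-Glo 3/7, 20 min RT; luminescence. DMSO = 0%, 100 uM tamoxifen = 100%; Hill-equation AC50.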

[11] = Cellular Toxicity (caspase-3) Hek293 (AID 664);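 note: cells exposed to compound for 16 h at 37 °C before readout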
Procedure, shortened: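 qHTS, HEK293 (human embryonic kidney), 16 h cpd exposure in complete medium. Caspase-3/7 activation = luminescence increase; normalized to DMSO/100 uM tamoxifen; Hill-fit AC50.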

[12] = Cellular Toxicity (caspase-3) N2a (AID 665); conditions: Potency: caspase-3 activation;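 note: compound exposure lasted 16 h at 37 °C before readout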
Procedure, shortened: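 Caspase-3/7 activation, measured as increased luminescence from aminoluciferin release, is quantified in mouse N2a cells exposed to compounds for 16 h. Values are normalized to DMSO and 10 uM staurosporine, with AC50 derived by Hill modelling.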

[13] = Cellular Toxicity (caspase-3) NIH 3T3 (AID 666);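 note: caspase signal read after 16 h compound exposure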
Procedure, shortened: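 Cells were plated at 1000 per well and incubated 5 hr at 37°C, then compound was added for 16 hr. Caspase-Glo 3/7 reagent followed for 20 min at room temperature before luminescence was read.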

[14] = Cellular Toxicity (caspase-3) Renal Proximal Tubule (AID 667);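 note: cells exposed to compound for 16 hours at 37 °C before detection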
Procedure, shortened: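 Freshly isolated primary rat kidney proximal tubule cells, 1000/well, treated 16 hr at 37 °C, then Caspase-Glo 3/7 luminescence after 1 hr. Normalized to DMSO and 10 uM staurosporine; AC50 from Hill fit.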

[15] = biological target: Cytochrome P450 3A4 (Homo sapiens) (UniProt P08684); experiment: qHTS Assay for Inhibitors and Substrates of Cytochrome P450 3A4 (AID 884); note: nearly all actives have a fitted effect of over 50% in size; note: potency is the fitted concentration of half-maximal effect
Procedure, shortened: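 Luminescent readout of luciferin produced by CYP3A4 (20 nM) dealkylation of Luciferin-PPXE, 25 uM (its KM). NADPH-driven reaction ran 60 min at RT after 10 min compound preincubation; data scaled to 57 uM ketoconazole as 100% inhibition.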

[16] = biological target: 3',5'-cyclic-AMP phosphodiesterase 4B (Homo sapiens) (UniProt Q07343); experiment: qHTS Assay for Inhibitors of PDE-IV (AID 607; active = well fitted activation curve with a large enough effect in the main read-out, with a control signal flat, not every such curve was filed as active)
Procedure, shortened: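 ACTOne HEK293 cells carry a modified cAMP-gated CNG channel and express endogenous PDE4; plated 1000 cells/well, compounds up to 22.9 uM final. Membrane-potential dye fluorescence (ex 535/em 590) was read; parental cells received 10 uM forskolin + 100 uM RO 20-1724.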

[17] = biological target: Cytochrome P450 3A4 (Homo sapiens) (UniProt P08684); experiment: qHTS Assay for Activators of Cytochrome P450 3A4 (AID 885); note: nearly all actives have a fitted effect of over 65% in size
Procedure, shortened: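 CYP3A4 activity: Luciferin-PPXE O-dealkylation, 25uM substrate, 200mM KPO4, RT throughout. Read-out is luciferase luminescence; higher values reflect activation.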

[18] = biological target: Guanine nucleotide-binding protein G(i) subunit alpha-1 (Homo sapiens) (UniProt P63096); experiment: qHTS Assay for Inhibitors of RGS12 GoLoco Motif Activity (Green Fluorophore) (AID 879);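 note: negative values mean loss of peptide binding seen as reduced polarization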
Procedure, shortened: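 A drop in FITC polarization marked displacement of the FITC-tagged RGS12 GoLoco peptide (10 nM) from Gαi1 (50 nM). Compounds were incubated 10 min at room temperature in Tris pH 7.5 buffer containing 150 mM NaCl, 0.1 mM GDP and 0.05% NP40; unlabeled peptide titration served as control.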

Chain of Cytochrome P450 3A4 (Homo sapiens) (P08684 whole entry, looked up): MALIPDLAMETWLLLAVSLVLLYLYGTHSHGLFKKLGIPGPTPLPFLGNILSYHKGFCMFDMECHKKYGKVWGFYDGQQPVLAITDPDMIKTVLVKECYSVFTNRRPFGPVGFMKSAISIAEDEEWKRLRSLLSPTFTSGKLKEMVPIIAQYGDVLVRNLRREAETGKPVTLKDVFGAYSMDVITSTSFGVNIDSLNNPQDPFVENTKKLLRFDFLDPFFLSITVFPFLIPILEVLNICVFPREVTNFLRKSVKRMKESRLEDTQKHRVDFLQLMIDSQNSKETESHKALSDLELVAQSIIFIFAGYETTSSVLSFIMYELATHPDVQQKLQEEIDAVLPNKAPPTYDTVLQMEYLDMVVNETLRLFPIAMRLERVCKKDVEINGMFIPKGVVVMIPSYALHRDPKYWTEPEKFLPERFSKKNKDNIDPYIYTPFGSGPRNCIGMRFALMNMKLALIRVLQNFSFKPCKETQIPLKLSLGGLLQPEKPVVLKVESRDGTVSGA
Chain of 3',5'-cyclic-AMP phosphodiesterase 4B (Homo sapiens) (Q07343 whole entry, looked up): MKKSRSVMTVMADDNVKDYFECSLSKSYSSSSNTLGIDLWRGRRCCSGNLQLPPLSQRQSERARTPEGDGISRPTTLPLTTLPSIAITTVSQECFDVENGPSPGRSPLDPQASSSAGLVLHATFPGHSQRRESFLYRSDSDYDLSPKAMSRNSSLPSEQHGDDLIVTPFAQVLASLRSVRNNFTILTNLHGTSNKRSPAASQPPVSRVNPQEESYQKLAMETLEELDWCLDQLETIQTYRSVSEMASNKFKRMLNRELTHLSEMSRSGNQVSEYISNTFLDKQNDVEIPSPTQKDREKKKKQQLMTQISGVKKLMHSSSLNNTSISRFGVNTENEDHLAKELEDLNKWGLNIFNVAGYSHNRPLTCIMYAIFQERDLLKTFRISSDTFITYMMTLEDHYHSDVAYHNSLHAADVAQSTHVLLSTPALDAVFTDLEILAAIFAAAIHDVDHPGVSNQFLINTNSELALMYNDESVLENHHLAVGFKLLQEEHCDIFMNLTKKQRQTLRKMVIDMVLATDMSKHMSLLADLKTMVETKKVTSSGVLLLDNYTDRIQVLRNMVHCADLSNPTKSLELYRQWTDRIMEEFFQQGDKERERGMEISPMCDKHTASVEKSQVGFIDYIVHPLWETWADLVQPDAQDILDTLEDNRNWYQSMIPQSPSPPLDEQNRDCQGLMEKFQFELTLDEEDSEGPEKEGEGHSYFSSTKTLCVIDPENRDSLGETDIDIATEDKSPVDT
Chain of Guanine nucleotide-binding protein G(i) subunit alpha-1 (Homo sapiens) (P63096 whole entry, looked up): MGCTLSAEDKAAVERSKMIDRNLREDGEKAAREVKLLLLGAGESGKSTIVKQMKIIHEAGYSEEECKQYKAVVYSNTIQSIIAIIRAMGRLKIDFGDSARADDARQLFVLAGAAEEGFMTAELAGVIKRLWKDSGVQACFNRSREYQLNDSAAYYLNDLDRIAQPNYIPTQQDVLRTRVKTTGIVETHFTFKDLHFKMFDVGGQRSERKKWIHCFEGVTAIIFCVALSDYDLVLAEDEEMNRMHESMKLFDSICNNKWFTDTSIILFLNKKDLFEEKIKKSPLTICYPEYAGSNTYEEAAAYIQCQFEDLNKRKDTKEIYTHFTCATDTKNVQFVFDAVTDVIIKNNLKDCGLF

With `Nc1ccc(C(=O)O)cc1` the activity change, negative = cytotoxicity [1] was -3.72%, the Potency [2] was “inactive” and the Potency [3] was “inactive”. For the same compound, the outcome [4] was “inactive”, the Potency [5] was “inactive” and the outcome [6] was “inactive”. The Potency [7] was “inactive”, the outcome [8] was “inactive” and the Potency [9] was “inactive”. For the same compound, the Potency [10] was “inactive”, the outcome [11] was “inactive” and the Potency [12] was “inactive”. The Potency [13] was “inactive”, the outcome [14] was “inactive” and the Potency [15] was “inactive”.

For `COC1=CC(=O)C[C@@H](C)[C@]12Oc1c(Cl)c(OC)cc(OC)c1C2=O`, the activity change, negative = cytotoxicity [1] was -20.5%, the Potency [2] was “inactive” and the Potency [3] was “inactive”. For the same compound, the outcome [4] was “inactive”, the Potency [5] was “inactive” and the outcome [6] was “inactive”. The Potency [7] was “inactive”, the outcome [8] was “inactive” and the Potency [9] was “inactive”. For the same compound, the Potency [10] was “inactive”, the outcome [11] was “inactive” and the Potency [12] was “inactive”. The Potency [13] was “inactive” and the outcome [14] was “inactive”.

For `CC(O)(P(=O)(O)O)P(=O)(O)O`, the outcome [16] was “inactive”.

With `CC(=O)c1ccc2c(c1)N(CCCN1CCC(CCO)CC1)c1ccccc1S2` the outcome [16] was “inactive”.

With `CC(C)(C)CC(C)(C)c1ccc(OCCOCC[N+](C)(C)Cc2ccccc2)cc1` the activity change, negative = cytotoxicity [1] was -104% (active), the Potency [2] was 50.1 µM (active) and the Potency [5] was “inactive”. The Potency [7] was 31.6 µM (active).

For `CC(=O)Oc1ccc(C(c2ccc(OC(C)=O)cc2)c2ccccn2)cc1`, the activity change, negative = cytotoxicity [1] was -3.78%, the Potency [2] was “inactive” and the Potency [3] was “inactive”. The outcome [4] was “inactive”, the Potency [5] was “inactive” and the outcome [6] was “inactive”. The Potency [7] was “inactive”, the outcome [8] was “inactive” and the Potency [9] was “inactive”. The Potency [10] was “inactive”, the outcome [11] was “inactive” and the Potency [12] was “inactive”. For the same compound, the Potency [13] was “inactive”, the outcome [14] was “inactive” and the Potency [17] was “inactive”.

In the case of `CC(=O)O[C@]1(C(C)=O)CC[C@H]2[C@@H]3C[C@H](C)C4=CC(=O)CC[C@]4(C)[C@H]3CC[C@@]21C`, the activity change, negative = cytotoxicity [1] is reported as -6.64%, the Potency [2] is reported as “inactive” and the outcome [4] is reported as “inactive”. For the same compound, the Potency [5] was “inactive”, the outcome [6] was “inactive” and the Potency [7] was “inactive”. The outcome [8] was “inactive”, the Potency [9] was “inactive” and the Potency [10] was “inactive”. The Potency [12] was “inactive”, the Potency [13] was “inactive” and the outcome [14] was “inactive”. The Potency [15] was 15.8 µM (active) and the Potency [17] was “inactive”.

In the case of `Cc1cc(N)c2cc(NC(=O)Nc3ccc4nc(C)cc(N)c4c3)ccc2n1`, the outcome [16] is reported as “inactive”.

With `CC/C(=C(/CC)c1ccc(O)cc1)c1ccc(O)cc1` the activity change, negative = cytotoxicity [1] was -3%, the Potency [2] was “inactive” and the Potency [3] was “inactive”. The outcome [4] was “inactive”, the Potency [5] was “inactive” and the outcome [6] was “inactive”. The Potency [7] was “inactive”, the outcome [8] was “inactive” and the Potency [9] was “inactive”. The Potency [10] was “inactive”, the outcome [11] was “inactive” and the Potency [12] was “inactive”. The Potency [13] was “inactive” and the outcome [14] was “inactive”.

With `Cc1cc(=O)n(-c2ccccc2)n1C` the outcome [16] was “inactive”.

With `C[C@]12CC[C@@H]3c4ccc(O)cc4CC[C@H]3[C@@H]1CC[C@@H]2O` the activity change, negative = cytotoxicity [1] was -23.1%, the Potency [2] was “inactive” and the Potency [3] was “inactive”. The outcome [4] was “inactive”, the Potency [5] was “inactive” and the outcome [6] was “inactive”. For the same compound, the Potency [7] was “inactive”, the outcome [8] was “inactive” and the Potency [9] was “inactive”. For the same compound, the Potency [10] was “inactive”, the outcome [11] was “inactive” and the Potency [12] was “inactive”. The Potency [13] was “inactive”, the outcome [14] was “inactive” and the outcome [18] was “inactive”. For the same compound, the Potency [15] was “inactive”.
